Screens: PubChem BioAssay, Broad Institute
DUX4 txn inh – inhibitors of DUX4-driven ZSCAN4 reporter expression, primary screen, 293T cells, Gaussia and Italica luciferase; 293T-iDUX4 ZSCAN4-Gaussia luciferase reporter, 24 h; hits give low values; activity change, negative = inhibition, % (test concentration not listed); 37,000 tested, 0.8% active;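 active = mean inhibition of at least 10% in the main channel, exceeding the control channel by a set limit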;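 also: 0% = median of neutral control wells and -100% = median of positive control wells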
The depositor's hits bear a star; ! = not confirmed by another sample. This excerpt belongs to a sample that is enriched for hits.

SMILES	DUX4 txn inh
COc1ccc(S(=O)(=O)N2[C@@H]3CNC[C@H]2C3c2ccc(-c3ccccc3OC)cc2)cc1 (some centres undefined)	12.5
CCCNC(=O)N1C[C@H](O)COC[C@H]2O[C@H](CC(=O)N[C@H]3CCN(Cc4ccccc4)C3)CC[C@@H]21	4.5
COc1ccc(CNC(=O)C[C@@H]2CC[C@H](NC(=O)CN(C)C)[C@@H](CO)O2)cc1	2.7
C[C@@H]1CCCCO[C@H](CN(C)C(=O)CCC(F)(F)F)[C@@H](C)CN([C@@H](C)CO)C(=O)c2cc(NC(=O)CCCCCC(=O)Nc3ccccc3N)ccc2O1	5.8
OC[C@@H]1[C@@H](c2ccc(/C=C/c3ccccc3)cc2)[C@@H]2CN(Cc3cncnc3)CCCCN12	0.3
OC[C@@H]1[C@@H](c2ccc(C#Cc3cccnc3)cc2)[C@H]2CN(Cc3ccccc3F)CCCCN12	-45.3*
C[C@H]1CCCCO[C@@H](CN(C)C(=O)NC2CCCCC2)[C@@H](C)CN([C@@H](C)CO)C(=O)c2cc(NC(=O)CCC(F)(F)F)ccc2O1	-1.5
C[C@@H]1CN([C@H](C)CO)C(=O)c2c(c3ccccc3n2C)-c2ccccc2CO[C@H]1CN(C)S(=O)(=O)c1ccc(F)cc1	-29.1*
C[C@H](CO)N1C[C@H](C)[C@H](CN(C)C(=O)NC2CCCCC2)Oc2ccc(NC(=O)Cc3ccccc3)cc2C1=O	-1.9
CCNC(=O)[C@H]1[C@H](CO)[C@H]2Cn3c(ccc(-c4cccnc4)c3=O)[C@H]2N1Cc1ccccc1	-0.6
O=C(CCN1CCCCC1)NCC[C@@H]1CC[C@H](NS(=O)(=O)c2cccc(Cl)c2)[C@@H](CO)O1	2.1
OC[C@@H]1[C@@H](c2ccc(C#Cc3ccccc3F)cc2)[C@H]2CN(Cc3cncnc3)CCCCN12	-0.2
O=C(C[C@@H]1CC[C@@H](NC(=O)c2ccc(F)cc2)[C@@H](CO)O1)NCCc1ccccc1	-0.9
COc1ccc(NC(=O)Nc2ccc3c(c2)[C@H]2C[C@@H](CC(=O)N[C@@H](C)c4ccccc4)O[C@H](CO)[C@H]2O3)cc1	0.9
COc1ccc2c3c(n(C)c2c1)[C@H](CO)NCC31CN(Cc2ccc(Cl)cc2)C1	-48.2*
O=C(C[C@@H]1C[C@H]2c3cc(NC(=O)Nc4ccc(C(F)(F)F)cc4)ccc3O[C@H]2[C@H](CO)O1)NCc1ccc2c(c1)OCO2	-46.6*
c1cncc(-c2ccc(C3[C@@H]4CN(Cc5ccc6c(c5)OCO6)C[C@H]3N4)cc2)c1 (some centres undefined)	-34.0*!
C[C@H](CO)N1C[C@H](C)[C@H](CN(C)Cc2cccc(O)c2)OCc2ccccc2-c2c(n(C)c3ccccc23)C1=O	-29.0*
CN(C)C(=O)c1ccc(-c2ccc([C@H]3[C@@H](CO)N4CCCCN(CCC(F)(F)F)C[C@@H]34)cc2)cc1	5.9
C[C@@H]1CN([C@@H](C)CO)C(=O)c2c(c3ccccc3n2C)-c2ccccc2CO[C@@H]1CN(C)Cc1ccc(O)cc1	-9.0
CS(=O)(=O)N1CCCCN2[C@H](CO)[C@H](c3ccc(-c4cccc(C#N)c4)cc3)[C@@H]2C1	14.5
O=C(C1CCC1)N1CC2(C1)[C@H](c1ccccc1)[C@@H](CO)N2CC1CCCC1	-4.0
CCC(=O)N1[C@@H](CO)[C@H](c2ccccc2)[C@@H]1CNC(=O)CN1CCOCC1	-2.0
O=C1CNC[C@@H]2[C@@H](c3ccc(C4=CCCC4)cc3)[C@H](CO)N12	5.3
COc1ccc(NC(=O)Nc2ccc3c(c2)[C@H]2C[C@@H](CC(=O)NCCc4ccccc4)O[C@@H](CO)[C@H]2O3)cc1	-1.1
SMILES	DUX4 txn inh
CCCNC(=O)Nc1ccc2c(c1)C(=O)N(C)C[C@H](OC)[C@@H](C)CN(Cc1cccnc1)[C@H](C)CO2	2.8
C[C@@H]1CN([C@@H](C)CO)C(=O)c2ccccc2-c2ccccc2CO[C@@H]1CN(C)C(=O)Nc1ccc2c(c1)OCO2	9.8
CO[C@@H]1CN(C)C(=O)c2ccc(NC(=O)C3CC3)cc2OC[C@H](C)N(Cc2cncnc2)C[C@H]1C	-2.9
C[C@@H](NC(=O)N(C)C[C@@H]1OCc2ccccc2-c2c(n(C)c3ccccc23)C(=O)N([C@@H](C)CO)C[C@@H]1C)c1ccccc1	13.4
C[C@H]1CN([C@@H](C)CO)C(=O)c2c(c3ccccc3n2C)-c2ccccc2CO[C@@H]1CN(C)Cc1ccc(C(F)(F)F)cc1	-48.5*
C[C@@H]1CN([C@H](C)CO)C(=O)c2c(c3ccccc3n2C)-c2ccccc2CO[C@H]1CN(C)Cc1ccc(C(=O)O)cc1	5.6
COc1ccc2c3c([nH]c2c1)[C@H](CO)N(Cc1ccncc1)CC31CN(S(C)(=O)=O)C1	8.7
CN1[C@@H]2c3ccc(-c4ccccc4F)c(=O)n3C[C@H]1[C@H](CO)[C@H]2C(=O)NCc1ccccn1	-6.1
Cc1cccc(-c2ccc([C@H]3[C@@H](CO)N4CCCCN(Cc5ccncc5)C[C@H]34)cc2)c1	-6.7
CCCN1[C@@H]2c3ccc(-c4ccccc4F)c(=O)n3C[C@@H]2[C@@H](CO)[C@@H]1C(=O)N1CCN(C)CC1	2.7
CO[C@H]1CC[C@@H]2CCOc3ccc(C#N)cc3C(=O)N(C)CCCC(=O)N(C)C[C@H]1O2	1.5
O=C(C[C@H]1CC[C@@H]2[C@H](COC[C@@H](O)CN2Cc2ccc3c(c2)OCO3)O1)N1CCOCC1	7.9
C/C=C/c1ccc(C2[C@@H]3CN(Cc4ccc5c(c4)OCO5)C[C@H]2N3)cc1 (some centres undefined)	-9.8
O=C(CC(F)(F)F)N1C[C@@H]2[C@H](c3ccccc31)[C@@H](CO)N2C(=O)c1cccnc1	-7.3
N#Cc1cccc(-c2ccc(C3[C@@H]4CN(S(=O)(=O)c5ccccc5)C[C@H]3N4)cc2)c1 (some centres undefined)	-41.1*!
C[C@@H]1CCCCO[C@H](CN(C)C(=O)c2ccncc2)[C@@H](C)CN([C@H](C)CO)C(=O)c2cc(NC(=O)NC3CCCCC3)ccc2O1	-3.7
COc1ccc2c3c([nH]c2c1)[C@H](CO)N(Cc1ccc(F)cc1)CC31CN(C(C)=O)C1	-3.1
C[C@@H]1CN([C@H](C)CO)C(=O)c2ccccc2-c2ccccc2CO[C@@H]1CN(C)Cc1cccc(F)c1	-7.1
O=C(C[C@H]1CC[C@@H]2[C@H](COC[C@@H](O)CN2Cc2ccncc2)O1)NCC1CC1	12.9
C(=C\c1ccc(C2[C@@H]3CN(Cc4cccnc4)C[C@H]2N3)cc1)/c1ccccc1 (some centres undefined)	-45.4*!
COc1cccc(-c2ccc(C3[C@H]4CNC[C@@H]3N4S(=O)(=O)Cc3ccccc3)cc2)c1 (some centres undefined)	3.8
Cc1ccccc1S(=O)(=O)N1CCCCN2[C@H](C1)[C@@H](c1ccc(-c3cccnc3)cc1)[C@@H]2CO	-4.8
CS(=O)(=O)N1[C@H](C#N)[C@@H](c2ccc(/C=C/c3ccccc3)cc2)[C@H]1CO	4.1
C[C@@H]1CCCCO[C@@H](CN(C)C(=O)Nc2ccc(F)cc2)[C@@H](C)CN([C@@H](C)CO)C(=O)c2cc(NC(=O)NC3CCCCC3)ccc2O1	7.3
COc1ccc2c3c([nH]c2c1)[C@H](CO)N(Cc1cccc(Cl)c1)CC31CN(C)C1	-6.9
O=C(C[C@@H]1C[C@H]2c3cc(NC(=O)Nc4ccc(C(F)(F)F)cc4)ccc3O[C@H]2[C@H](CO)O1)NCCc1ccccc1	-47.4*
